The values below come from PubChem BioAssay AID652257 (The Scripps Research Institute Molecular Screening Center, 2013).

The campaign covered roughly 370,000 compounds. About 4,800 (1.3%) were called active. Many of the other results were omitted from the sample, so actives are more common in it than they were. Unmarked numbers belong to inactive results.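 The calls were made as follows: active = inhibition above about 21% made by adding two undisclosed values (limit read from the data); inactive = the rest.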

The target of this assay is Protein arginine N-methyltransferase 1 (Homo sapiens) (UniProt Q99873). Briefly: human PRMT1 activity-probe blockers – biochemical, fluorescence polarization, primary screen (AID 652257). The note with it: recombinant PRMT1, activity-based probe fluorescence polarization; at 2.79 µM; active compounds read high. (Fluorescence polarisation rises when a labelled molecule tumbles more slowly, as on binding a larger partner.)
Protein arginine N-methyltransferase 1 (Homo sapiens), sequence (Q99873 whole entry, looked up): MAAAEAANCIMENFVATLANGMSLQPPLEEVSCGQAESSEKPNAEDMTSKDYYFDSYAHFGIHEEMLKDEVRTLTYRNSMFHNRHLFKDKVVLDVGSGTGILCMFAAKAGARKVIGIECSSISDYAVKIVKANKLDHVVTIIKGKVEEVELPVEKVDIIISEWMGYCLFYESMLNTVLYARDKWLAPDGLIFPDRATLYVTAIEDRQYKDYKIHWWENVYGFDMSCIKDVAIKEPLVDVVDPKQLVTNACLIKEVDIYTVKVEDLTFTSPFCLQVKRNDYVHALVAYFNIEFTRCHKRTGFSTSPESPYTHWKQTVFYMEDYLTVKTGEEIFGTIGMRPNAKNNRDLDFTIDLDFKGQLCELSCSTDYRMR
Regarding `CSc1ccc(C=Nn2c(-c3ccc(F)cc3)n[nH]c2=S)cc1`, the inhibition was 21.3% (active).

As to `Cc1ccc(C(=O)OCC(=O)NC2CCCCCCC2)cc1C`, the inhibition was -2.13%.

On to `c1ccc(CN2CCC(N=C3NN=C(c4ccc5c(c4)OCCO5)CS3)CC2)cc1`, for which the inhibition is 27.6% (active).

As for `O=C(CN(c1cc(C(F)(F)F)ccc1Cl)S(=O)(=O)c1ccccc1)NCc1cccnc1`, the inhibition is 0.93%.

As to `CCc1ccc(NC(=O)C(C)OC(=O)/C=C/c2cccc([N+](=O)[O-])c2)cc1` (configuration not stated), the inhibition was -0.43%.

On to `Cc1nc2sc(C(c3ccco3)N3CCOCC3)c(O)n2n1` (configuration not stated), for which the inhibition is 49.8% (active).

For `CCCOc1ccc(C(=O)C(CCC(CNCC)C(=O)c2ccc(OCCC)cc2)CNCC)cc1` (configuration not stated), the inhibition was -1.8%.

Turning to `Cc1ccc(-n2c(C)cc(/C=C(\C#N)C(=O)NCC3CCCO3)c2C)cc1` (configuration not stated), the inhibition was -0.82%.

In the case of `Cc1cccc(C(=O)Nc2c(-c3ccc(F)cc3)nc3ncccn23)c1`, the inhibition is 1.66%.

Consider `Cc1nnc(SCC(=O)NC2CCCC2)s1`, for which the inhibition was -0.7%.

Regarding `O=C(O)c1[nH]c2ccccc2c1C(c1cccc(O)c1)c1c(C(=O)O)[nH]c2ccccc12`, the inhibition was -1.91%.

Take `O=C(Nc1ccc(F)c([N+](=O)[O-])c1)C1CCCO1` (configuration not stated): the inhibition is -0.52%.

For the compound `CC(C)N1CCCCC(NC(=O)C(C)(C)C)C1=O` (configuration not stated), the inhibition was -1.77%.

Turning to `CCOC(=O)N1CCN(C(c2ccnc3ccccc23)c2nnnn2-c2c(C)cccc2C)CC1` (configuration not stated), the inhibition was -3.34%.

`Cc1cc2nc3c(=O)n(Cc4ccccc4)c(=O)[nH]c3nc2cc1N`: the inhibition was 142% (active).

As for `O=C(CSc1nc2ccccc2n1Cc1ccccc1Cl)N/N=C\c1c[nH]c2ccccc12`, the inhibition is -0.85%.

Take `O=C(NC(=S)Nc1cccc(-c2ccc(CO)o2)c1)c1cccs1`: the inhibition was 21.4% (active).

`Cc1c(C(C)c2ccccc2O)[nH]c2ccccc12` (configuration not stated): the inhibition was 2.86%.

As to `COc1ccc(C#CCNCc2ccc(OC)cc2OC)cc1`, the inhibition is 0.44%.

On to `C=C(C)C#CC(Cc1ccccc1)NCC1CC1` (configuration not stated), for which the inhibition was 7.99%.

For the compound `NNC(=O)c1oc2nc(-c3ccccc3)cc(-c3ccco3)c2c1N`, the inhibition was -3.39%.

`Nc1nnc(SCC(=O)NCC(=O)Nc2ccc(F)c(F)c2F)s1`: the inhibition was 0.28%.

Take `CCOC(=O)[C@@]12CN(C(=O)OC(C)(C)C)CC=C1N(Cc1ccc(OC)cc1)C(=O)[C@H]2CC(=O)NCc1ccc(OC)c(OC)c1`: the inhibition was -3.24%.

`C[C@H]1[C@H](NC(=O)c2cccc(N(C)C)c2)CC[C@@]23CCCN2C(=O)CCC[C@@H]13`: the inhibition was -0.17%.

As to `COC(=O)c1cc(C(=O)OC)cc(N2C(=O)CC(N3CCN(c4ccccc4)CC3)C2=O)c1` (configuration not stated), the inhibition is 3.3%.

As to `COc1cccc(N2CCN(CC(=O)N(C)Cc3ccc(F)cc3)CC2)c1`, the inhibition was 0.17%.

Take `CCCC(O)(c1ccccc1)C(c1ccccc1)c1ccccn1` (configuration not stated): the inhibition is 3.01%.

On to `COc1cc(CN2CC(C)CC(C)C2)cc([N+](=O)[O-])c1O` (configuration not stated), for which the inhibition is -0.22%.

Turning to `N/C(=N\OC(=O)CCc1ccccc1)c1cccnc1`, the inhibition was 0.81%.

For the compound `c1ccc(C(=NNc2nc3ccccc3s2)c2ccccn2)cc1`, the inhibition was 27.5% (active).

On to `COc1ccc(C2CC(c3cccs3)=NN2c2nc(C)c(C(C)=O)s2)cc1OC` (configuration not stated), for which the inhibition was 0.1%.

As for `COc1ccc(C(C#N)Nc2ccccc2C)cc1` (configuration not stated), the inhibition is 1.86%.

Regarding `O=C(COC(=O)Cn1cnc2ccccc21)Nc1cccc2c1C(=O)c1ccccc1C2=O`, the inhibition was 26.1% (active).

As for `COC[C@@H]1CCCN1c1ccc2c(c1)O[C@H](C)CCN(C1CC1)S2(=O)=O`, the inhibition is -6.48%.

On to `Cc1ccnc(-n2sc3ccccc3c2=O)n1`, for which the inhibition was 90.7% (active).

In the case of `COc1ccc(CCN2CNc3c(c(=O)n(C)c(=O)n3C)C2)cc1OC`, the inhibition is 5.09%.

For the compound `CC(C)N(Cc1nnc(-c2ccccc2Br)o1)C(=O)c1cc(Cl)nc2ccccc12`, the inhibition was -5.25%.

Turning to `COCCN1C(=O)C(=O)/C(=C(/O)c2ccc(S(=O)(=O)N3CCCCC3)cc2)C1c1ccc(OC)c(OC)c1` (configuration not stated), the inhibition is -2.03%.

For the compound `O=C(CSc1nnc(-c2cccs2)n1Cc1ccco1)c1ccc2c(c1)OCO2`, the inhibition was 1.9%.

As to `CCc1c(-c2ccccc2OC)ncn1CCc1ccccc1OC`, the inhibition is -6.39%.

As to `N#CCC(=O)NC(=O)NCC1CC1`, the inhibition is 1.85%.

In the case of `COc1ncnc2c1N=C1CC(C)(C)CC(N)=C1S2`, the inhibition is 33.2% (active).

For `Brc1ccccc1CN1CCC(Cc2ccccc2)CC1`, the inhibition is -1.49%.

Consider `O=C(COC(=O)Cn1cnc2ccccc2c1=O)NCC12CC3CC(CC(C3)C1)C2`, for which the inhibition was -1.36%.

For the compound `c1ccc(Cc2c(-c3ccco3)nc3c4ccccc4ccn23)cc1`, the inhibition is 26.2% (active).

For `O=C(Nc1ccccc1)c1nnsc1S(=O)(=O)c1ccc(Cl)cc1`, the inhibition is 89.9% (active).

Consider `CCOc1ccc(C(=O)CCC(=O)NC2=NCCS2)cc1`, for which the inhibition is 0.3%.

Regarding `CCOCCCNC(=S)N1CCC(NC(=O)C2CCCCC2)CC1`, the inhibition was 4.18%.

Regarding `Cc1ccc(S(=O)(=O)N2CCN(C)CC2)cc1C(=O)NC1CCCCC1`, the inhibition was 3.5%.

As to `COc1ccc(Cn2cc(CN3[C@@H](CC(C)C)COc4cc(Br)ccc4S3(=O)=O)nn2)cc1`, the inhibition is -4.17%.

In the case of `CC(=O)N1CCOc2ccc(S(=O)(=O)N3CCC(C(=O)Nc4ccccc4F)CC3)cc21`, the inhibition was -0.05%.

In the case of `Cc1cc(Cl)ccc1C(=O)C1CCCN(C(=O)c2nonc2C)C1` (configuration not stated), the inhibition was -0.28%.

For `CCCCOC(=O)CNc1nnc(SCC(=O)OCC)[nH]c1=O`, the inhibition is 74.3% (active).

As for `Cc1ccc(N)cc1CN1CCN(c2ncc(Cc3ccccc3)cn2)CC1`, the inhibition is -1.39%.

For the compound `O=C(Cn1nc(C(=O)O)c2ccccc2c1=O)Nc1ccc(F)cc1`, the inhibition was 2.28%.

As for `CCOC(=O)N1CCN(C(=O)C[C@@H]2C(=O)N(CCc3ccc(Cl)cc3)C3=CCCC[C@]32C(=O)OCC)CC1`, the inhibition is 0.68%.

Consider `Cc1ccc(Cc2c(-c3ccc(Cl)cc3)nc3c4ccccc4ccn23)cc1`, for which the inhibition is -0.73%.

For orientation: inhibition means the drop in the measured response relative to a control, in per cent.
